Bioassay records from PubChem BioAssay.
Hits are enriched below; roughly 6.9% of the tested compounds scored in any of these assays.
HCV NS3h FP: HCV NS3 helicase inhibitors, primary screen, biochemical, fluorescence polarization, ChemBridge library. NS3h Cy5-dT15 DNA binding. inhibition, % at 100 µM. Hepatitis C virus NS3 helicase. actives 1.6% (n = 16,000);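 active = inhibition above the average over every tested compound plus 3 SD, cut at about 40% in these data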
Cy5 interf NS3h: Cy5 fluorescence quenchers or enhancers, artefact control for HCV NS3 helicase inhibitor project, biochemical, ChemBridge library, Cy5 readout; Cy5-dT15 DNA with NS3h, fluorescence interference; actives lie on both sides; signal over control mean, under 1 quenches; fluorescence interference ratio at 100 µM; actives 6% (n = 16,000); AID 720488, 2013;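 active = compound fluorescence over control fluorescence at most 0.8, a quencher, or at least a set upper limit, an enhancer; inactive = ratio between 0.8 and the set upper limit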
* = called active by the depositor.

SMILES | HCV NS3h FP | Cy5 interf NS3h
O=C(CCCN1C(=O)/C(=C\c2cccs2)SC1=S)Nc1ccccn1 | 14 | 0.98
C=CCN1C(=O)/C(=C\c2cc(Br)c(OCc3ccc(F)cc3)c(OC)c2)SC1=S | -9 | 1.2
Cc1ccc(C(O)=C2C(=O)C(=O)N(CCCC(=O)O)C2c2ccc(Br)cc2)cc1 (stereo not given) | 9 | 1.2*
CC(=O)N1C(=O)/C(=C/C(=O)c2ccccc2)c2ccccc21 | 9 | 0.79*
CCOC(=O)c1ccc(-c2ccc(C(=O)Nc3ccc(-c4nc5ccccc5s4)c(O)c3)o2)cc1 | -5 | 0.99
O=S(=O)(c1ccc2c(c1)Cc1cc(S(=O)(=O)n3cnc4ccccc43)ccc1-2)n1cnc2ccccc21 | 9 | 0.64*
COc1ccc(N(CC(=O)Nc2ccccc2Cl)S(=O)(=O)c2ccc(C)cc2)c(OC)c1 | -1 | 1.2*
COc1ccc(C(=S)N2CCN(c3ccccc3)CC2)cc1 | 25 | 0.93
COc1ccccc1-c1coc2c(CN3CCC(C)CC3)c(O)ccc2c1=O | 4 | 1.1
COc1ccc(CCNC(=O)C2CC(=O)N(c3ccc(F)cc3)C2)cc1 (stereo not given) | -1 | 0.99
N#C/C(=C\c1ccc(O)cc1)c1nc(-c2ccc(-c3ccccc3)cc2)cs1 | -20 | 0.82
COC(=O)C1=C(C(=O)OC)SC(=C2C(=S)C(C)(C)N(C(=O)c3cccc([N+](=O)[O-])c3)c3ccc(OC)cc32)S1 | 16 | 0.53*
CCc1ccc(N2NC(=O)CC2=O)cc1 | 10 | 0.73*
O=C(Nc1ccccc1C(=O)N1CCOCC1)c1ccc([N+](=O)[O-])cc1 | 0 | 0.96
CCCc1cc(=O)n2[nH]c(-c3cccc(Cl)c3)cc2n1 | 8 | 1
CC(C)(C)C(=O)Nc1ccc(-c2nc3ccccc3o2)cc1 | 0 | 1
Cc1ccccc1OCc1nc(-c2ccc([N+](=O)[O-])cc2)no1 | 11 | 1.1
Cc1ccc(C(=O)NC(NC(=S)Nc2cc(C)ccc2C)C(Cl)(Cl)Cl)cc1 (stereo not given) | 3 | 0.64*
O=C(Nc1ccc(Oc2ccccc2)cc1)C(F)(F)F | 14 | 0.78*
COc1cc(C(=O)Oc2ccc3c(C)cc(=O)oc3c2C(C)=O)cc(OC)c1OC | 12 | 1.2
CCc1ccc(N2C(=O)/C(=C/c3ccc(O)c(Cl)c3)C(=O)NC2=S)cc1 | 0 | 1.2
COc1cc(-c2noc(-c3ccc([N+](=O)[O-])cc3)n2)cc(OC)c1OC | 1 | 0.95
Cc1cc([N+](=O)[O-])ccc1-c1ccc(C(=O)Nc2ccc(-c3nc4ccccc4o3)c(O)c2)o1 | -47 | 0.61*
Cc1ccc(Nc2nc(-c3ccc(-c4ccccc4)cc3)cs2)cc1 | -6 | 0.98
O=C(c1ccc(S(=O)(=O)N2CCCC2)cc1)N1CCN(c2ccccc2)CC1 | 4 | 0.91
SMILES | HCV NS3h FP | Cy5 interf NS3h
Cc1c(NC(=S)NC(=O)c2ccco2)cccc1-c1nc2ncccc2o1 | 3 | 0.97
CCC(C(=O)Nc1ccc(C)cc1)c1ccccc1 (stereo not given) | 6 | 1.3*
CCc1nc2ccccc2n1Cc1ccc([N+](=O)[O-])cc1 | 4 | 1
Cc1ccc(N2C(=O)/C(=C/C=C/c3ccccc3)C(=O)NC2=S)cc1 | 34 | 0.72*
O=C(NCCCN1CCOCC1)c1nn2c(c1Br)NC(c1cccs1)CC2C(F)(F)F (stereo not given) | 12 | 0.71*
COc1ccc(CNC(=O)C(=O)NCc2ccccc2)cc1 | 10 | 0.73*
CN1C(=O)C(=Cc2ccc(O)c([N+](=O)[O-])c2)C(=O)N(C)C1=O | 11 | 1.1
Cn1cnc2cc(Nc3nnc(-c4ccccc4)c4ccccc34)ccc21 | -4 | 1
CC(C)C(=O)Nc1ccc2oc(-c3ccc(Cl)cc3)nc2c1 | 10 | 0.5*
COc1cc(OC)c([N+](=O)[O-])cc1C=O | 9 | 0.65*
O=C(COc1ccc2c(c1)oc(=O)c1ccccc12)OCc1ccccc1 | -1 | 0.94
COc1ccc(C2C(=C(O)c3ccc(C)cc3)C(=O)C(=O)N2c2ncc(S(=O)(=O)c3ccc([N+](=O)[O-])cc3)s2)cc1 (stereo not given) | 14 | 0.84
N/C(=N/OC(=O)COc1ccccc1)c1ccc(Br)cc1 | 3 | 0.98
COc1ccc(CNC(=O)C(=O)Nc2ccccc2C)cc1 | 4 | 1.1
CCCC(C)NC(=O)c1ccc(Cl)c([N+](=O)[O-])c1 (stereo not given) | 5 | 1
CN=C(NCCO)C(C#N)=Cc1c(O)n(-c2c(Cl)cccc2Cl)c2ccccc12 | 15 | 0.98
COc1ccccc1C=C1C(=O)c2ccccc2C1=O | 26 | 0.99
COc1cc(/C=C2\SC(=S)N(CC(=O)N3CCCc4ccccc43)C2=O)cc(OC)c1OC | 10 | 1
O=C1/C(=C/c2ccc(F)cc2)SC(=S)N1C1CCS(=O)(=O)C1 (stereo not given) | 11 | 1
COC(=O)c1ccc2c(c1O)C(=O)c1ccccc1C2=O | -8 | 0.8*
CCOC(=O)c1nc2nc(-c3cccs3)cc(C(F)(F)F)n2n1 | 8 | 0.75*
CC1CC(Nc2ccccc2)c2ccccc2N1C(=O)COc1ccc(Cl)cc1 (stereo not given) | 9 | 1
CCOC(=O)Nc1cc([N+](=O)[O-])ccc1Cl | 19 | 0.98
COc1ccc(-n2c(C)cc(/C=C(\C#N)C(=O)Nc3cccc(Cl)c3C)c2C)cc1 | -4 | 1
